The nature of assay [1]: qHTS for Inhibitors of the Functional Ribonucleoprotein Complex (vRNP) of Lassa (LASV) Arenavirus: LASV Primary Screen - GLuc reporter signal (AID 1347082; calls by dose curve; tested in HEK293 reporter line; note: nearly all actives have a fitted effect of over 60% in size; note: potency is the fitted concentration of half-maximal effect; for activity change, negative = inhibition: % is set by controls: 0 for no effect and ±100 for the full control effect). A general note: qHTS replaces the single test concentration by a dilution series.
Assay [2] in a line: qHTS for Inhibitors of the Functional Ribonucleoprotein Complex (vRNP) of Lassa (LASV) Arenavirus: Viability assay - alamar blue signal for LASV Primary Screen (AID 1347083; calls by dose curve; tested in HEK293 reporter line; note: nearly all actives have a fitted effect of over 80% in size; note: potency is the fitted concentration of half-maximal effect).
A short description of assay [3]: qHTS for Inhibitors of the Functional Ribonucleoprotein Complex (vRNP) of Lymphocytic Choriomeningitis Arenaviruses (LCMV): Viability assay - alamar blue signal for LCMV Primary Screen (AID 1347085; calls by dose curve; tested in HEK293 reporter line; note: nearly all actives have a fitted effect of over 80% in size; note: potency is the fitted concentration of half-maximal effect).
Assay [4] deals with Nucleoprotein (Lymphocytic choriomeningitis virus (strain Armstrong)) (UniProt P09992). Put plainly: qHTS for Inhibitors of the Functional Ribonucleoprotein Complex (vRNP) of Lymphocytic Choriomeningitis Arenaviruses (LCMV): LCMV Primary Screen - GLuc reporter signal (AID 1347086). For activity change, negative = inhibition: % is set by controls: 0 for no effect and ±100 for the full control effect. Note: nearly all actives have a fitted effect of over 70% in size. Note: potency is the fitted concentration of half-maximal effect.
The nature of assay [5]: Primary qHTS to identify inhibitors of SARS-CoV-2 cell entry (AID 1645846). Note: nearly all actives have a fitted effect of over 45% in size. Note: potency is the fitted concentration of half-maximal effect. Particulars: activity change, negative = inhibition: at 57.1 µM (top of the series) unless noted. Summed up: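 Luminescence readout (Bright-Glo luciferase) 48 h after pseudoparticle addition. HEK293-ACE2 cells, 1500/well; compound pre-incubation 1 h; Normalized to spike PP and bald PP.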
The nature of assay [6]: Inducers of the Endoplasmic Reticulum Stress Response (ERSR) in human glioma: Validation (AID 504836; active = well fitted curve in the direction sought with a large enough effect; an effect the other way counts as inactive or inconclusive; note: 0% is about no effect). Summed up:
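Stably transfected U87-MG glioma cells carrying a GRP78-based luciferase sensor; 16 h compound incubation. Luminescence end-point read 10 min after Bright-Glo addition at room temperature.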

Assay [7] is described as follows: KB-8-5-11 P-gp reporter qHTS against the NCATS DSHEA and TCM libraries (AID 1919977; active = well fitted curve in the direction sought with a large enough effect; an effect the other way counts as inactive or inconclusive; note: 0% is about no effect). Summed up: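 P-gp-overexpressing KB-8-5-11 cells (500/well) were plated in colchicine-free DMEM with 10% FBS, attached ~4 h, then exposed to substance titrations for ~72 h at 37C. Viability was read by CellTiter-Glo luminescence.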
For assay [8], the target named is Alpha-galactosidase (Coffea arabica) (UniProt Q42656). Put plainly: Counterscreen for Glucocerebrosidase Inhibitors: qHTS Assay for Coffee Bean alpha-Galactosidase at pH 4.5 (AID 957; active = well fitted curve in the direction sought with a large enough effect; an effect the other way counts as inactive or inconclusive;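 note: plate controls were enzyme alone for no effect and no enzyme for full effect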). Summed up:
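Green coffee bean enzyme (2 nM final) was incubated with compounds (0.7 nM to 77 uM) and 4-methylumbelliferyl alpha-D-galactopyranoside (80 uM final) in 50 mM citric acid, 0.005% Tween-20, pH 4.5, 20 min at room temperature; AC50 from Hill fits.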
On the technique in general: A counterscreen serves to expose hits that act by an unwanted route or on another target.

Assay [9] has the same target. Put plainly: Counterscreen for Glucocerebrosidase Inhibitors: qHTS Assay for Coffee Bean alpha-Galactosidase at pH 5.9 (AID 998; active = well fitted curve in the direction sought with a large enough effect; an effect the other way counts as inactive or inconclusive;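 note: plate controls were uninhibited enzyme for no effect and no-enzyme basal signal for full effect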). Summed up:
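Green coffee bean enzyme (2 nM) with 4-methylumbelliferyl alpha-D-galactopyranoside (80 uM) in 50 mM citric acid, 0.005% Tween-20, pH 5.9, 20 min at room temperature; compounds 0.7 nM–77 uM. Stopped at pH 10, fluorescence Ex365/Em440; Hill-fit AC50.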

Assay [10] addresses M-phase phosphoprotein 8 (Homo sapiens) (UniProt Q99549). Put plainly: qHTS Validation Assay for Inhibitors for MPP8 Chromodomain Interactions with Methylated Histone Tails (AID 488949; active = well fitted curve in the direction sought with a large enough effect; an effect the other way counts as inactive or inconclusive; note: nearly all actives have a fitted effect of over 55% in size; note: potency is the fitted concentration of half-maximal effect; for activity change, negative = inhibition: top concentration of the series differs between compounds; % is set by controls: 0 for no effect and ±100 for the full control effect). Summed up: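 MPP8 (50 nM) was preincubated with biotinylated H3(1-18)K9me3 peptide (50 nM) in PBS pH 7.4, 0.01% Tween-20 for 30 min at room temperature, then with compounds for 30 min; binding was detected by AlphaScreen.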

The nature of assay [11]: Validation screen for inhibitors of Lassa infection (AID 463096). Note: % is set by controls: 0 for no effect and ±100 for the full control effect.
The target of assay [12] is Nuclear receptor subfamily 1 group I member 3 (Homo sapiens) (UniProt Q14994). The assay is described as follows: Primary qHTS for antagonist of constitutive androstane receptor (CAR) against the NCATS DSHEA and TCM libraries (AID 1794836; active = well fitted curve in the direction sought with a large enough effect; an effect the other way counts as inactive or inconclusive;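 note: HepG2 cells stably expressing hCAR with CYP2B6 luciferase reporter stimulated by CITCO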). Summed up:
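HepG2-CYP2B6-hCAR cells, attached 5 h, given compounds plus CITCO agonist […], incubated 24 h at 37 C. Luciferase luminescence read, multiplexed with CellTiter-Fluor viability (Ex/Em 405/540 nm).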

Assay [13] has as its target Cytochrome P450 3A4 (Homo sapiens) (UniProt P08684). The assay is described as follows: qHTS Assay for Inhibitors and Substrates of Cytochrome P450 3A4 (AID 884; active = well fitted curve in the direction sought with a large enough effect; an effect the other way counts as inactive or inconclusive; note: % is set by controls: 0 for no effect and ±100 for the full control effect; nearly all actives have a fitted effect of over 50% in size). Summed up:
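20 nM human CYP3A4 with 25 uM Luciferin-PPXE (at KM) in 200 mM KPO4, preincubated 10 min with compound; NADPH regeneration started a 60 min RT reaction. Luciferin detected by luminescence, normalized to 57 uM ketoconazole as full inhibition.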

Assay [14] is described as follows: qHTS assay for small molecule agonists of the antioxidant response element (ARE) signaling pathway (AID 651741; active = well fitted activation curve with a large enough effect in the signal ratio; the % refers to the signal ratio; note: % of control where 0% means no effect). Summed up:
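HepG2 ARE-bla cells plated at 2,000 cells/well and incubated 5 h at 37 C/5% CO2 received 23 nL compound in DMSO. After 16 h at 37 C, LiveBLAzer B/G FRET substrate was applied for 2 h at room temperature and fluorescence read.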

Inconclusive results are not listed. The source holds several records for some structures; these can differ, active in one and inactive in another. Active and inactive are the calls of the source. Unless noted, calls come from the whole dose curve.

Sequence of Nucleoprotein (Lymphocytic choriomeningitis virus (strain Armstrong)) (P09992 whole entry, looked up): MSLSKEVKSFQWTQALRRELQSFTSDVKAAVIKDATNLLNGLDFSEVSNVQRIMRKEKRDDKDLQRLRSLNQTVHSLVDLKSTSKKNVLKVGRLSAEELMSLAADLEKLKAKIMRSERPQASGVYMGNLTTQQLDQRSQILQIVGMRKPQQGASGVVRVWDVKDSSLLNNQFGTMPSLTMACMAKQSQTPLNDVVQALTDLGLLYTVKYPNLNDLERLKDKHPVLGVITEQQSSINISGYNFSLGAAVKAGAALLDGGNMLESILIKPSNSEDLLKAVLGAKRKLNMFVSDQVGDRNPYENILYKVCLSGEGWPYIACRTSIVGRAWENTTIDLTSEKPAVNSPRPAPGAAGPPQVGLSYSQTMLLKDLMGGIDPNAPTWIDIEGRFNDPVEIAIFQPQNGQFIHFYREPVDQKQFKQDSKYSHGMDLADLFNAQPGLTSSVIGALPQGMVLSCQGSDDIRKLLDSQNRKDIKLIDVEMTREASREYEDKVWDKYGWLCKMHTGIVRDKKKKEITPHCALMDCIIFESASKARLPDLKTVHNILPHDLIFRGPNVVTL
Sequence of M-phase phosphoprotein 8 (Homo sapiens) (Q99549 whole entry, looked up): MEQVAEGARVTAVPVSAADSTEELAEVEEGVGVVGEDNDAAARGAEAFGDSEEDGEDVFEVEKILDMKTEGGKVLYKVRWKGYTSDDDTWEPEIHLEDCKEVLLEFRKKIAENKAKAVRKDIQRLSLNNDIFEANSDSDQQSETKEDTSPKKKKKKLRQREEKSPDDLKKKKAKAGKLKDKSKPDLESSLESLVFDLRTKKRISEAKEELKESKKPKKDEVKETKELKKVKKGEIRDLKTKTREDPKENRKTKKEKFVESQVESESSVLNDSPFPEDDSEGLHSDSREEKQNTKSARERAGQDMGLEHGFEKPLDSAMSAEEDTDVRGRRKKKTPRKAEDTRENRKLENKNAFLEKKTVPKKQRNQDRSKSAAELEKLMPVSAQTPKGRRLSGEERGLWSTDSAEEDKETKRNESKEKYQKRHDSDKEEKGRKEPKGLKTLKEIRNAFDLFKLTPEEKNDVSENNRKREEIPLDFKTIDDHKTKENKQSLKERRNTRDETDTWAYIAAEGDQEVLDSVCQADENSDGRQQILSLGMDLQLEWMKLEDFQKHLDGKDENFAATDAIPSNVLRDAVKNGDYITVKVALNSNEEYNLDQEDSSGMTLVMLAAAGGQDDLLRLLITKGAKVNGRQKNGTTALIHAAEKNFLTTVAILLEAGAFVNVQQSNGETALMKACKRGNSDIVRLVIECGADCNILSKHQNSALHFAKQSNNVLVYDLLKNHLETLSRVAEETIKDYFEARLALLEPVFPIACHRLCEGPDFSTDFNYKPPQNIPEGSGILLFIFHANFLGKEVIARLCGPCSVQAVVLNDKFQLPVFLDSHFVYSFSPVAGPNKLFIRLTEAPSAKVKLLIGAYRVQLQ
Sequence of Alpha-galactosidase (Coffea arabica) (Q42656 whole entry, looked up): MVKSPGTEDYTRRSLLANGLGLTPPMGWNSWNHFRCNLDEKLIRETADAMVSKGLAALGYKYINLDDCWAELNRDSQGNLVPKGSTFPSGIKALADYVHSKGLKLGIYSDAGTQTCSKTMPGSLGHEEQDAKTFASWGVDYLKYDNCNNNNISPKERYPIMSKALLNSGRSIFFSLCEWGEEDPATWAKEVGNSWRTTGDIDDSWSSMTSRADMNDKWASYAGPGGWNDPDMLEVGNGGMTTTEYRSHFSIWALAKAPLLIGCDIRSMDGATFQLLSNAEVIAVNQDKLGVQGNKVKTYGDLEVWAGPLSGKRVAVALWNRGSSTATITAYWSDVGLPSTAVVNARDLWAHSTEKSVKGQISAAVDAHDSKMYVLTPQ
Sequence of Nuclear receptor subfamily 1 group I member 3 (Homo sapiens) (Q14994 whole entry, looked up): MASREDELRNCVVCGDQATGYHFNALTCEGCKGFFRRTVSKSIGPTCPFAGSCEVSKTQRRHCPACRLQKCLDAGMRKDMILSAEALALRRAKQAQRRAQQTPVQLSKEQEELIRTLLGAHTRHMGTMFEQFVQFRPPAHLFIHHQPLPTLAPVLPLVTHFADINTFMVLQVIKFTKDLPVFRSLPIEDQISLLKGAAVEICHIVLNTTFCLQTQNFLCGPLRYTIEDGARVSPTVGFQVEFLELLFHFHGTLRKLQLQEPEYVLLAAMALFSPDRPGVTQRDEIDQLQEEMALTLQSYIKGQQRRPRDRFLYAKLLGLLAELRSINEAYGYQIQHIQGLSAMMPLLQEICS
Sequence of Cytochrome P450 3A4 (Homo sapiens) (P08684 whole entry, looked up): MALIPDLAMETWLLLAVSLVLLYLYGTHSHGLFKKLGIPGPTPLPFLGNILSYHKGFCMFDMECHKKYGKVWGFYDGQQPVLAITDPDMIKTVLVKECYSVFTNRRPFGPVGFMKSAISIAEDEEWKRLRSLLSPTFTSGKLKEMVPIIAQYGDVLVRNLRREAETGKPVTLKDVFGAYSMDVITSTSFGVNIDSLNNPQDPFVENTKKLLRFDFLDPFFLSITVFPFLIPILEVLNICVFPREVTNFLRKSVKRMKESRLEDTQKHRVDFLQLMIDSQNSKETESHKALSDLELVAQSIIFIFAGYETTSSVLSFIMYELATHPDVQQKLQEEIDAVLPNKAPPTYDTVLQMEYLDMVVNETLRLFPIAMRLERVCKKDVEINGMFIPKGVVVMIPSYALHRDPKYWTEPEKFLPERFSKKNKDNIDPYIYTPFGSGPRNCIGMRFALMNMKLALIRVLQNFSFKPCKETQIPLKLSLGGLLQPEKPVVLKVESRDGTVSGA

Consider `Cc1nc(N)ncc1-c1nc(N2CCOCC2)c2sc(C(C)(C)O)cc2n1`, for which the Potency in [1] was 1.53 µM (active); in [2], 863 nM (active); in [3], 1090 nM (active); in assay [4], 1720 nM (active); in [5], 7.94 µM (active).

Regarding `CCCCCCCCCCCC(CC1OC(=O)C1CCCCCC)OC(=O)C(CC(C)C)NC=O` (stereo unspecified), the Potency entry in assay [1], in assay [2], in assay [3] and in assay [4] was “inactive” throughout. Also, the activity change, negative = inhibition in assay [5] is 0.438%.

For the compound `CCOc1ccccc1N=Nc1c(C)[nH]n(-c2nc(-c3ccccc3)cs2)c1=O`, the Potency entry in assay [1], in [2], in assay [3], in [4] and in assay [5] was “inactive” each time.

In the case of `c1ccc(CNc2nc(NCc3ccccc3)c3ccccc3n2)cc1`, the Potency was 19.3 µM (active) in [1]; 24300 nM (active) in [2]; 24300 nM (active) in assay [3]; 3850 nM (active) in assay [4]; 22.4 µM (active) in [5].

`CNC(=O)c1ccc(C)c(-n2c(C)cc(OCc3ccc(F)cc3F)c(Br)c2=O)c1`: the Potency entry in assay [1], in [2], in assay [3] and in [4] was “inactive” in each case. Moreover, in [5], the Potency was 22.4 µM (active).

In the case of `Cc1ccc(S(=O)(=O)OCC(=O)Nc2ccc(C(=O)O)c(O)c2)cc1`, the Potency entry in assay [1], in assay [2], in [3] and in assay [4] was “inactive” in each case. In addition, the activity change, negative = inhibition in assay [5] was determined as 2.59%.

Regarding `CSc1cccc(Nc2ncc3cc(-c4c(Cl)cccc4Cl)c(=O)n(C)c3n2)c1`, the Potency result in [1], in [2], in assay [3] and in assay [4] was “inactive” in each case. For the same compound, the activity change, negative = inhibition in [5] was -95.8%.

With `COC[C@H](NC(=O)c1cnc(C)s1)C(=O)N[C@@H](COC)C(=O)N[C@@H](Cc1ccccc1)C(=O)[C@@]1(C)CO1`, the Potency in [1] was 0.273 µM (active); in assay [2], 685 nM (active); in assay [3] it was 685 nM (active); in assay [4], 769 nM (active). Moreover, in assay [5], the activity change, negative = inhibition is -97.7%.

Consider `CC1(C)CC(=O)c2c(C(F)(F)F)nn(-c3ccc(C(N)=O)c(NC4CCC(O)CC4)c3)c2C1` (stereo unspecified), for which the Potency in [1] was 1.09 µM (active); in [2], 611 nM (active); in assay [3], 769 nM (active); in assay [4] it was 273 nM (active). Besides, the activity change, negative = inhibition in assay [5] is -89.6%.

On to `CNC(=O)Nc1ccc(-c2nc(N3CC4CCC(C3)O4)c3cnn(C4CCC5(CC4)OCCO5)c3n2)cc1`, for which the Potency in assay [1] was 0.0153 µM (active); in assay [2] it was 4.9 nM (active); in [3] it was 15.3 nM (active); in assay [4], 27.3 nM (active). Also, the activity change, negative = inhibition in assay [5] is -83.7%.

In the case of `CCNC(=O)[C@H]1O[C@@H](n2cnc3c(N)nc(NCCc4ccc(CCC(=O)O)cc4)nc32)[C@H](O)[C@@H]1O`, the compound was classed as inactive in [6]. Moreover, the Potency result in assay [1], in assay [2], in assay [3], in assay [4] and in assay [5] was “inactive” each time.

For `O=C(/C=C/c1ccc(O)c(O)c1)O[C@@H]1C[C@](O)(C(=O)O)C[C@@H](O)[C@H]1O`, the Potency entry in assay [1], in assay [2], in assay [3] and in assay [4] was “inactive” throughout. Moreover, the call in assay [7] was inactive.

Regarding `O=c1oc(Cl)c(Cl)c2ccccc12`, the call in [8], in assay [9] and in assay [6] was inactive. Moreover, in assay [10], the Potency was 25.1 µM (active) and inactive. The Potency entry in [1], in assay [2], in assay [3] and in [4] was “inactive” in each case.

Take `CCCCCCCCCCCCCCCCCCNC(=O)OCC(COP(=O)([O-])OCC[n+]1ccsc1)OC` (stereo unspecified): the Potency result in [11], in [1], in assay [2], in assay [3] and in assay [4] was “inactive” in each case.

Regarding `CN1[C@@H](CC(=O)c2ccccc2)CCC[C@H]1C[C@H](O)c1ccccc1`, the Potency entry in assay [11], in assay [10], in assay [1], in assay [2], in [3] and in assay [4] was “inactive” each time. Moreover, the outcome in assay [6] was inactive.

As to `CC1=CCC(O)(C(C)C)CC1` (stereo unspecified), the Potency entry in assay [1], in [2], in [3] and in assay [4] was “inactive” in each case. In addition, the outcome in [7] was inactive.

As to `O=c1cc(-c2ccc(O)cc2)oc2cc(O)cc(O)c12`, the result in [8], in assay [9], in assay [6] and in assay [7] was inactive. Further, the Potency entry in assay [1], in assay [2], in assay [3], in assay [4] and in [12] was “inactive” throughout.

As for `CC(C)c1ccc(C=O)cc1`, the Potency result in assay [1], in assay [2], in assay [3] and in [4] was “inactive” each time. Besides, the outcome in assay [7] was inactive.

Consider `CC(=O)/C=C/c1ccccc1`, for which the Potency entry in assay [13], in [14], in [1], in assay [2], in [3] and in [4] was “inactive” in each case.

Regarding `COC(=O)C1=C(C)NC(C)=C([N+](=O)[O-])C1c1ccccc1C(F)(F)F` (stereo unspecified), the Potency result in [11], in assay [1], in assay [2], in assay [3] and in assay [4] was “inactive” in each case.
